Sampled rows, rich in hits. Any-hit rate of the full collection: about 3.4%.
GalR3 antagonist – blocks the human galanin receptor 3 | HEK293 GalR3-CNG cAMP membrane potential fluorescence; galR3 body fused to GalR1 C-terminus | actives 0.44% (n = 360,000) | inhibition, % at 3 µM | O60755;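 active = inhibition above the screen-wide average plus 3 SD, cut at about 13% in these data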;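 note: forskolin and galanin both at EC90 stimulate the cells; cAMP rise reported by CNG channel membrane potential dye signal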
Target sequence (O60755 1-299 limits assumed): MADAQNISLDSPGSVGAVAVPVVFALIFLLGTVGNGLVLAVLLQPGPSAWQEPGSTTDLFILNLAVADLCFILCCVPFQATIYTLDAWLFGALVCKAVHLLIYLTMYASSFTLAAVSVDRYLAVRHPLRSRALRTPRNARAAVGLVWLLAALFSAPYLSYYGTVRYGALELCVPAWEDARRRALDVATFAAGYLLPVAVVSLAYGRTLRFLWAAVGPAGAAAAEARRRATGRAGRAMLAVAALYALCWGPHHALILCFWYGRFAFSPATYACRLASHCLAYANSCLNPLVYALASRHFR
Gli-Sufu block – blocks Gli-Sufu signaling in a luciferase reporter. Sufu-KO-LIGHT fibroblasts, Gli luciferase reporter luminescence. inhibition, % at 5 µM. AID 588413. actives 0.74% (n = 340,000);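 active = inhibition above about 55%, limit read from the data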
Cardio protect – modulators protecting cardiomyocytes from myocardial damage; H9c2 cardiomyocytes, H2O2 injury protection, ATPLite, 2 h; protection from H2O2 cell death, % at 20 µM; actives 0.63% (n = 360,000); AID 588492;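 active = compounds giving at least 50% protection of heart cells from peroxide-induced death in the single-dose screen, raw or plate-pattern-corrected value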
FXN GAA850 act – increases GAA850 frataxin promoter reporter activity; HEK293 lucGAA850 FXN promoter luciferase reporter, 24 h; percent of 10 µM SAHA response; activation, % at 6 µM; actives 0.56% (n = 360,000); AID 540364;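 active = activation above the average of all compounds screened plus 3 SD, cutoff fixed separately per campaign, cut at about 7.5% in these data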
COUP-TFII inh – NR2F2 (human) inhibition, primary screen. actives 0.7% (n = 370,000). P24468. AID 686940. inhibition, % at 8.6 µM. HEK293T NGFI-A luciferase reporter, luminescence;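 active = inhibition above a per-plate cutoff, mean inhibition of test wells between control levels plus 3 SD, cut at about 38% in these data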;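 note: cells cotransfected with COUP-TFII expression vector driving the NGFI-A reporter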
Target sequence (P24468 whole entry, looked up): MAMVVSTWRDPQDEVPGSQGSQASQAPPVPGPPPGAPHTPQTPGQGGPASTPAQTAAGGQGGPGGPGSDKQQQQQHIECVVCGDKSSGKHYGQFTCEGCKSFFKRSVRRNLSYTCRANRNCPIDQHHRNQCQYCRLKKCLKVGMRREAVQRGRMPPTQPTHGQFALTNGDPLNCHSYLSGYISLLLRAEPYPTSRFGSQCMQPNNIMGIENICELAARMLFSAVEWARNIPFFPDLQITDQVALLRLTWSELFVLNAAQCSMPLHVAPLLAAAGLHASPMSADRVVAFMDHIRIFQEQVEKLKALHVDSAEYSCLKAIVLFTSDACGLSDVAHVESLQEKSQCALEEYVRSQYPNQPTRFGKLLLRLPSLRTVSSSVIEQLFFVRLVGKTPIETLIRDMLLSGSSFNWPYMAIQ
SMARCA2 act – activators of SMARCA2 function | AID 652017 | activation, % at 9.1 µM | actives 1% (n = 370,000) | MG213 cells, MMTV-luciferase reporter, dexamethasone, overnight; in the data active = activation above about 7.8%
Gli-Sufu confirm – confirmation of Gli-SUFU pathway antagonists | shares compounds with Gli-Sufu block | Sufu-KO-LIGHT cells, Gli luciferase reporter, luminescence | inhibition, % at 5 µM | actives 40% (n = 2,500);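 active = mean inhibition at 5 µM reaching about 45%, limit read from the data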
Gli cytotox – cytotoxicity counter-screen for Gli-SUFU antagonists; shares compounds with Gli-Sufu block; Sufu-KO-LIGHT cells cytotoxicity, ATP luminescence; cytotoxicity, % at 5 µM; actives 32% (n = 2,500); AID 651994;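 active = mean cytotoxicity at 5 µM above about 25%, limit read from the data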;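 note: cells exposed to compound overnight for roughly 16 to 18 hours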
Wnt3a counter – inhibits Wnt3a reporter, counter-screen for Gli-SUFU antagonists. shares compounds with Gli-Sufu block. Wnt-LIGHT cells, Wnt3a-driven luciferase reporter, luminescence. inhibition, % at 6.25 µM. actives 20% (n = 2,500);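 active = mean inhibition above about 25%, limit read from the data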
GalR3 antag conf – confirmation of human galanin receptor 3 antagonists; shares compounds with GalR3 antagonist; HEK293 GalR3 CNG cAMP biosensor, membrane potential fluorescence; galR3 fused to GalR1 carboxy tail; challenged with forskolin and galanin at EC90; inhibition, % at 3 µM; actives 59% (n = 1,600);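 active = inhibition above the primary screen's cutoff, the mean inhibition of all screened compounds plus 3 SD, cut at about 13% in these data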
CNG parental – acts as nonspecific agonist in parental HEK-CNG cells; shares compounds with GalR3 antagonist; HEK293-CNG parental cells, cAMP membrane potential fluorescence; normalised: DMSO wells 0%, forskolin wells 100%; activation, % at 3 µM; actives 10% (n = 1,600); AID 652268; in the data active = activation above about 1.3%
VP16 Luc counter – VP16 inhibition counter-screen for COUP-TFII. shares compounds with COUP-TFII inh. HEK293 Gal4-VP16 luciferase reporter, luminescence. inhibition, % at 8.5 µM. actives 25% (n = 2,500). AID 687007; in the data active = inhibition above about 13%
COUP-TFII conf – confirmation of human COUP-TFII (NR2F2) inhibitors | actives 45% (n = 2,500) | AID 687008 | HEK293 NGFI-A luciferase reporter, luminescence | shares compounds with COUP-TFII inh | inhibition, % at 8.5 µM;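 active = mean inhibition over three repeats above a set limit taken from the earlier primary screen, cut at about 38% in these data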
A number is an active result; i = inactive; nt = no result given.

SMILES	GalR3 antagonist	Gli-Sufu block	Cardio protect	FXN GAA850 act	COUP-TFII inh	SMARCA2 act	Gli-Sufu confirm	Gli cytotox	Wnt3a counter	VP16 Luc counter	COUP-TFII conf	others
COc1ccc(-c2noc(CCCCC(=O)N3CCN(c4cc(C)ccc4C)CC3)n2)cc1	97	68	i	i	82	i	73	28	30	22	65	GalR3 antag conf=105;CNG parental=i
CCOC(=O)N(C)[C@H]1C[C@H]2c3[nH]c4ccccc4c3CCN2C(=O)[C@H]1[C@H](C)O	i	nt	nt	nt	i	i	nt	nt	nt	nt	nt
O=C(c1cc2nc(-c3ccc(F)cc3)cc(C(F)(F)F)n2n1)N1CCCCC1c1cccnc1 (centres undefined)	i	67.0	i	i	41.2	i	63.8	31.9	i	i	57.3
O=C(Nc1ccccc1O)c1nc(Cl)ccc1Cl	i	i	i	i	i	i	i	i	i	nt	nt
COc1cccc(NC(=O)CSc2nnc(-c3cc(C)n(-c4ccccc4)c3C)o2)c1	i	i	i	i	68	i	69	i	76	30	70
Cc1cc(C(C)(C)C)cc(C)c1C[n+]1ccc2ccccc2c1	i	79	i	i	66	i	88	i	46	27	55
Cc1cc(C)nc(/N=C(\N)Nc2ccc(CC(=O)OC(C)C)cc2)n1	86	65	i	i	51	i	48	38	i	i	i	GalR3 antag conf=58;CNG parental=1.4
Cc1cc(Nc2ccccc2)nc(NCc2ccccc2)n1	i	68	i	i	38	i	58	33	25	i	i
O=C(c1cccc(S(=O)(=O)N2CCN(c3ccccc3)CC2)c1)N1CCCC(C(F)(F)F)C1 (centres undefined)	i	i	i	i	i	i	57	i	i	nt	nt
COc1cc(S(=O)(=O)NCc2ccncc2)ccc1Br	63	68	i	i	56	i	61	i	30	i	44	GalR3 antag conf=90;CNG parental=i
CCCCCCCn1ccc(=N)cc1	16	84	i	i	80	i	88	35	43	24	77	GalR3 antag conf=33;CNG parental=i
Cn1nc(CC(=O)Nc2ccc3c(c2)OCCO3)c2ccccc2c1=O	100	66	i	i	68	i	68	31	41	i	53	GalR3 antag conf=106;CNG parental=i
Nn1c(SCC(=O)Nc2ccc3c(c2)OCCO3)nncc1=O	i	i	i	i	i	i	nt	nt	nt	nt	nt
CC(C)COc1ccc(C/C(N)=N/n2cnnc2)cc1	i	62	i	i	39	i	46	i	26	i	i
CC(/C=C1\SC(=O)N(CCCC(=O)O)C1=O)=C\c1ccccc1	i	60	i	i	92	i	73	i	100	92	100
COc1ccc(/C=N/OCC(=O)NC(c2ccccc2)c2ccccc2)cc1OC	89	i	i	i	61	i	53	31	35	i	62	GalR3 antag conf=100;CNG parental=i
COCCCn1c(-c2ccccc2Cl)n[nH]c1=S	nt	i	i	i	i	i	nt	nt	nt	nt	nt	GalR3 antag conf=i;CNG parental=i
O=S(=O)(NCC1CCCO1)c1ccc(-c2ccc(S(=O)(=O)NCC3CCCO3)cc2)cc1 (centres undefined)	96.7	73.7	i	i	67.5	i	67.3	31.0	34.7	i	64.5	GalR3 antag conf=106.4;CNG parental=i
Cn1nc(CC(=O)Nc2ccc(N3CCN(C(=O)OC(C)(C)C)CC3)cc2)c2ccccc2c1=O	i	66	i	i	53	i	78	39	37	i	64
COc1ccc2c(c1)c(CC(=O)OCC(=O)O)c(C)n2C(=O)c1ccc(Cl)cc1	i	i	i	i	i	i	nt	nt	nt	nt	nt
CCOC(=O)C1=C[C@@H](C(C)(C)C)N(S(=O)(=O)c2ccc(C)cc2)[C@H]1c1cccc2ccccc12	i	nt	i	nt	i	i	nt	nt	nt	nt	nt
Cc1ccc(S(=O)(=O)NCc2ccncc2)cc1C	88	74	i	i	60	i	73	26	36	15	57	GalR3 antag conf=105;CNG parental=i
COc1ccc(NS(=O)(=O)c2cccc(NC(=O)c3ccc(Cl)nc3)c2)cc1	82.2	69.0	i	i	75.2	i	68.0	40.8	i	i	65.9	GalR3 antag conf=96.5;CNG parental=i
COc1ccc(CN2C[C@]3(C=C(C)Cn4c(=O)n(-c5ccccc5)c(=O)n43)N=C2NC(=O)c2ccccc2)c(OC)c1	nt	nt	nt	nt	i	i	nt	nt	nt	nt	nt
CCN1CCN(c2oc(-c3ccccc3C)nc2S(=O)(=O)c2ccccc2)CC1	i	i	i	i	i	i	i	i	i	nt	nt
SMILES	GalR3 antagonist	Gli-Sufu block	Cardio protect	FXN GAA850 act	COUP-TFII inh	SMARCA2 act	Gli-Sufu confirm	Gli cytotox	Wnt3a counter	VP16 Luc counter	COUP-TFII conf	others
CC(C)(C)C(=O)Nc1ccc(N=Nc2ccccc2)cc1	i	63.7	i	i	66.3	i	54.5	60.4	82.3	i	60.3
CCOC(=O)CC(=O)CSc1nc2c(cc1C#N)CCCCCC2	i	i	i	i	i	i	nt	nt	nt	nt	nt
CN(C)c1ccc(/C=N/NC(=O)c2ccco2)cc1	i	i	i	i	i	i	nt	nt	nt	nt	nt
COc1ccc(-c2c(C)nn3c(NC4CCCC4)cc(C)nc23)cc1OC	i	i	i	i	i	i	nt	nt	nt	nt	nt
Cc1ccc(N(CC(=O)NC2CCCCC2)S(=O)(=O)c2c(C)noc2C)cc1	i	i	i	i	i	i	i	i	i	nt	nt
CCN(CC)C(=O)C1=C(C)Nc2ncnn2C1c1cccnc1 (centres undefined)	i	i	i	i	i	i	nt	nt	nt	nt	nt
COc1cc(O)c(C=Nc2ccccc2NS(=O)(=O)c2ccc(C)cc2)c(OC)c1	i	i	i	i	i	i	nt	nt	nt	nt	nt
O=C(NCc1ccc(F)cc1)C1CCCN(c2cnccn2)C1 (centres undefined)	i	i	i	i	i	i	nt	nt	nt	nt	nt
C[C@H](NC(=O)c1ncn2c1C(=O)NC[C@H]2C)C(=O)OC(C)(C)C	i	nt	i	i	i	i	nt	nt	nt	nt	nt
